# Results reported in PubChem BioAssay (NCATS).
# Records with an inconclusive call do not appear. A call without a number means that no potency is given here. Calls of active or inactive are those of the source. Calls come from the whole dose curve; as a rule, active = well fitted inhibition curve with a large enough effect; inconclusive = small, poorly fitted or top-dose-only effect; inactive = flat fitted curve, though single readings scatter.
# Target: Calcium and integrin-binding protein 1 (Homo sapiens) (UniProt Q99828)
# Sequence (Q99828 whole entry, looked up): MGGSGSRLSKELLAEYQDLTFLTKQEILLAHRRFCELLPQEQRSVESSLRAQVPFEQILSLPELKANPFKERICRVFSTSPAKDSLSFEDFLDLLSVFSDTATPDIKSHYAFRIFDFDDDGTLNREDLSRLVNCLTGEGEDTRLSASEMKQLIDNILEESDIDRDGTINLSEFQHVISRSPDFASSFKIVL
# Assay: Primary qHTS for Identification of Calcium Integrin Binding Protein 1 (CIB1) Competitor (AID 1508620)
# Conditions: CIB1-GST / FITC-alphaIIb peptide fluorescence polarization; series mostly up to 114 µM
# Procedure, shortened: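 Fluorescence polarization competition: GST-tagged CIB1 (1 uM final) preincubated with compound 15 min at room temperature, then FITC-labelled alphaIIb peptide (100 nM final) added. After 15 min at room temperature, polarization read at Ex 480/Em 540.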
# Potency is the fitted concentration of half-maximal effect.
row,SMILES,Potency
1,COC1CC(O[C@H]2CC[C@]3(C)C4CC[C@]5(C)[C@@H](C6=CC(=O)OC6)[C@@H](OC(C)=O)C[C@]5(O)C4CC[C@@H]3C2)OC(C)C1O (stereo not given in full),inactive
2,C[C@H]1O[C@@H](O[C@H]2CC[C@]3(C=O)C4CC[C@]5(C)[C@@H](C6=CC(=O)OC6)CC[C@]5(O)[C@@H]4CC[C@]3(O)C2)C[C@@H](O)[C@@H]1O (stereo not given in full),inactive
3,CC1=CC2OC3[C@H](O)C[C@@](C)([C@]34CO4)[C@@]2(CO)[C@H](O)C1=O (stereo not given in full),inactive
4,C=C1[C@@H](C)[C@H]2[C@H](Cc3ccccc3)NC(=O)[C@]23OC(=O)/C=C/C(=O)CCC[C@@H](C)C/C=C/[C@H]3[C@@H]1O,20 µM (active)
5,CC(C)(C)[C@]1(O)C[C@@H]2OC(=O)C[C@@]23C(=O)O[C@@H]2OC(=O)[C@@H](O)[C@]213,inactive
6,C[C@H]1C/C=C/[C@H]2[C@@H]3O[C@]3(C)[C@@H](C)[C@H]3[C@H](Cc4ccccc4)NC(=O)[C@]32OC(=O)O/C=C/[C@@](C)(O)C1=O,inactive
7,CNC(=O)c1cc(C#N)cc(C)c1NC(=O)c1cc(Br)nn1-c1ncccc1Cl,inactive
8,OCc1nnc2n1-c1ccc(Cl)cc1C(c1ccccc1Cl)=NC2,inactive
9,CN[C@@H]1C[C@H]2O[C@@](C)([C@@H]1OC)n1c3ccccc3c3c4c(c5c6ccccc6n2c5c31)C(=O)NC4,inactive
10,COC1CC(O[C@H]2CC[C@]3(C=O)C4CC[C@]5(C)[C@@H](C6=CC(=O)OC6)CC[C@]5(O)[C@@H]4CC[C@@H]3C2)OC(C)C1O[C@@H]1O[C@H](CO)[C@@H](O[C@@H]2O[C@H](CO)[C@@H](O)[C@H](O)[C@H]2O)[C@H](O)[C@H]1O (stereo not given in full),inactive
